Screening results (PubChem)
Hits are enriched below; roughly 5.6% of the tested compounds scored in any of these assays.
CtBP-E1A blk – CtBP/E1A binding inhibition; AlphaScreen GST-E1A/His-CtBP binding, 1536-well; active compounds read low; activity change, % (concentration not given with the values); 0.49% of 340,000 active; AID 651724; in the data active = activity change below about -65%; inconclusive = mostly about -30% to -63%
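In 5 uL wells, 23 nL compound meets equimolar GST-E1A and His-CtBP (5X stock 125 nM each) for 2 h, 37 °C. Beads (5X, 50 ug/mL) then 1 h, 37 °C, dark.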
Gal4-VP16 FLuc – counter-screen for ROR gamma inhibitors: Gal4-VP16 reporter. Drosophila S2 Gal4-VP16 UAS-luciferase, luminescence, 20 h. Potency, µM (series often up to 53.6 µM), without a hit: at the highest dose activity, negative = inhibition, actives largely listed as inhibitors. 3.5% of 310,000 active. AID 2546;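 note: Gal4-VP16 expression switched on by copper sulfate through the metallothionein promoter; potency is the fitted concentration of half-maximal effect; nearly all actives have a fitted effect of over 50% in size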
PKM2 act – activators of human pyruvate kinase M2; purified PKM2, Kinase-Glo ATP luminescence, activation; response scale: 0% is enzyme alone, no compound; P14618; Potency, µM (series often up to 57.5 µM), for inactives: at the highest dose activation, most hits filed as activators; 0.34% of 260,000 active; AID 1631; note: potency is the fitted concentration of half-maximal effect; nearly all actives have a fitted effect of over 55% in size
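ATP formation by purified human PK-M2, quantified via coupled luciferase luminescence after 1 h at room temperature with 0.1 mM ADP and 0.5 mM PEP final.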
Six1-Eya2 inh – Six1/Eya2 interaction inhibition; Q15475+O00167; AlphaScreen GST-Six1/His-Eya2 binding, biochemical; active compounds read low; activity change, % (no concentration beside the values); 0.56% of 360,000 active; AID 651725; in the data active = activity change below about -65%; inconclusive = mostly about -30% to -63%
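AlphaScreen luminescence read after one hour at 37 °C in darkness. Pin-transferred compounds met GST-Six1 and His-Eya2 protein (5X stock 250 nM/500 nM) plus glutathione donor and Ni-chelate acceptor beads (5X, 50 ug/mL).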
RORg inh – blocks mouse ROR gamma transcriptional activity; P51450; Drosophila S2 Gal4-RORgamma UAS-luciferase reporter, 20 h; Potency, µM (titrated, usually from 53.6 µM), for the others: at the top dose activity change, negative = inhibition, most hits filed as inhibitors; 5.4% of 310,000 active; AID 2551; note: potency is the fitted concentration of half-maximal effect; nearly all actives have a fitted effect of over 60% in size
Target sequence (P51450 whole entry, looked up, the tested form may be a part): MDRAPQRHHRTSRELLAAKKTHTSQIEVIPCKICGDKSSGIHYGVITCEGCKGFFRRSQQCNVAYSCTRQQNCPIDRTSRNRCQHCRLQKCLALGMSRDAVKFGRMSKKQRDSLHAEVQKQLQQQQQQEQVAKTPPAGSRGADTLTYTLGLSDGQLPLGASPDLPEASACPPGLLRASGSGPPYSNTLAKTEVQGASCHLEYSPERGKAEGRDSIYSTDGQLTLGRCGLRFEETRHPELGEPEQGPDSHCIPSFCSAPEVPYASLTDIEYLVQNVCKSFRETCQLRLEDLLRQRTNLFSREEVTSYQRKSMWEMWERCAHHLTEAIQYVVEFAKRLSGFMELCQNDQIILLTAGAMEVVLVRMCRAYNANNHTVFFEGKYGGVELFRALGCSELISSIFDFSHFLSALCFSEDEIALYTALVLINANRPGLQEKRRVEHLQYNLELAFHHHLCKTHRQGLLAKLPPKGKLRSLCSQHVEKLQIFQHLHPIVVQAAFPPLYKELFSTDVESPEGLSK
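Read-out: Photinus luciferase luminescence; inhibitors lower reporter signal. Insect Schneider cells with Gal4-ROR gamma fusion under metallothionein promoter, UAS reporter; 700 uM final copper sulfate induction, 20 hr, ambient temperature.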
* = called active by the depositor. Unless noted, calls come from the whole dose curve; as a rule, active = well fitted curve in the direction sought with a large enough effect; inconclusive = small, poorly fitted or top-dose-only effect, or another doubt; inactive = no such curve, though single readings can be large; an effect the other way counts as inactive or inconclusive. % is set by controls: 0 for no effect and ±100 for the full control effect.

Screening Cc1ccc(N/N=C(\C#N)C(=O)c2ccsc2)cc1 returned Gal4-VP16 FLuc 13.6%, PKM2 act -0.8%, Six1-Eya2 inh -2.0 and RORg inh inconclusive.
Screening CCOc1ccc(S(=O)(=O)NCCC(=O)N(C)CC(=O)Nc2ccc(N3CCOCC3)cc2)cc1 returned CtBP-E1A blk 6.5 and Six1-Eya2 inh 5.3.
`CCc1nnc(NC(=O)c2ccc(S(=O)(=O)N(CC)Cc3ccccc3)cc2)o1` gave CtBP-E1A blk -23.5, Gal4-VP16 FLuc 0.112µM*, PKM2 act -1.2%, Six1-Eya2 inh -19.6 and RORg inh 0.1µM*.
Screening CCn1c(C)cs/c1=N\C(=S)Nc1ccccc1C returned CtBP-E1A blk -1.9, Gal4-VP16 FLuc 5.62µM*, PKM2 act 17.3%, Six1-Eya2 inh 0.0 and RORg inh 2.24µM*.
COc1ccc(N/C=C/C(=O)C(F)(F)F)cc1 was read as CtBP-E1A blk -5.1, Gal4-VP16 FLuc -6.9%, PKM2 act 2.9%, Six1-Eya2 inh 11.2 and RORg inh 2.4%.
For CCN(CCCn1c(=S)[nH]c2ncccc2c1=O)c1ccccc1 the results were CtBP-E1A blk -5.7, Gal4-VP16 FLuc 3.98µM*, PKM2 act -10.3%, Six1-Eya2 inh 4.4 and RORg inh 1.41µM*.
Screening N#Cc1c(-c2ccco2)cc(-c2cccnc2)nc1N returned CtBP-E1A blk -12.9, Gal4-VP16 FLuc -4.6%, PKM2 act 18.6%, Six1-Eya2 inh -22.2 and RORg inh inconclusive.
Screening O=C(COc1ccc(-c2ccccc2)cc1)N1CCN(C(=O)c2cccs2)CC1 returned CtBP-E1A blk 7.0, Gal4-VP16 FLuc 11.1%, PKM2 act 14.3%, Six1-Eya2 inh -74.1* and RORg inh 8.9%.
Screening Cc1ccnc(NC(=O)Cn2c(=O)oc3ccccc32)c1 returned CtBP-E1A blk -0.7, Gal4-VP16 FLuc 6.2%, PKM2 act 0.7%, Six1-Eya2 inh 11.1 and RORg inh 23.0%.
`CCNC(=S)NNc1nncc2ccccc12` gave CtBP-E1A blk 1.3, Gal4-VP16 FLuc 3.16µM*, Six1-Eya2 inh 6.2 and RORg inh 0.501µM*.
O=C(c1cccc(S(=O)(=O)N2CCc3ccccc32)c1)N1CCN(c2ccccc2)CC1 was read as CtBP-E1A blk -7.0 and Six1-Eya2 inh -10.0.
`COc1ccc(C(=O)NNC(=S)NC(=O)c2cccc([N+](=O)[O-])c2)cc1` gave CtBP-E1A blk -4.9 and Six1-Eya2 inh -5.6.
`O=C(NC(=S)Nc1ncccn1)c1ccc(Cl)cc1Cl` gave CtBP-E1A blk 5.3, Gal4-VP16 FLuc -0.7%, PKM2 act 8.2%, Six1-Eya2 inh 1.8 and RORg inh 7.08µM*.
Screening O=C(Oc1cc(Cl)cc(Cl)c1)c1cnc2n(c1=O)CCS2 returned CtBP-E1A blk -1.1, Gal4-VP16 FLuc 2.7%, PKM2 act 2.4%, Six1-Eya2 inh -9.0 and RORg inh 11.5%.
Screening COc1cccc(N/C=C/C(=O)c2ccc(Cl)cc2)c1 returned CtBP-E1A blk 31.3, Gal4-VP16 FLuc 12.6µM*, PKM2 act 2.9%, Six1-Eya2 inh 8.3 and RORg inh 10µM*.
O=C1CC(N2CCCCCC2)C(=O)N1c1ccc2c(c1)OCO2 (stereo not drawn) was read as CtBP-E1A blk 9.2, Gal4-VP16 FLuc inconclusive, PKM2 act 21.8%, Six1-Eya2 inh 3.4 and RORg inh 10µM*.
`CC1(C)Oc2ccc(C(=O)NC3CCCCC3)cc2N(CC#N)C1=O` gave CtBP-E1A blk 3.7, Gal4-VP16 FLuc 12.5%, Six1-Eya2 inh -3.3 and RORg inh 10.0%.
Cc1ccc(NC(=S)NCC(C)C)cc1 was read as CtBP-E1A blk -1.8, Gal4-VP16 FLuc 11.2µM*, PKM2 act -2.1%, Six1-Eya2 inh 11.6 and RORg inh 10µM*.
`C=CCC1(CC=C)CCCN1C(=O)Cn1nnnc1CN(C)C(C)C` gave CtBP-E1A blk -2.2, Gal4-VP16 FLuc 0.8%, PKM2 act 0.4%, Six1-Eya2 inh 5.8 and RORg inh -6.0%.
COc1ccccc1OCC(=O)Nn1c(=S)[nH]c2ncccc2c1=O was read as CtBP-E1A blk -2.9, Gal4-VP16 FLuc 5.5%, PKM2 act 1.7%, Six1-Eya2 inh -1.1 and RORg inh -4.5%.
For Cc1ccc2c(c1)C1CN(C)CCC1N2C(=S)NC(=O)c1ccc(Br)cc1 (stereo not drawn) the results were CtBP-E1A blk -1.5, Gal4-VP16 FLuc -72.9%, PKM2 act -0.4%, Six1-Eya2 inh -5.1 and RORg inh 0.112µM*.
Screening CC(C)(C)c1ccc(C(=O)NCCOc2ccccc2F)cc1 returned CtBP-E1A blk 11.2, Gal4-VP16 FLuc 6.31µM*, Six1-Eya2 inh 5.8 and RORg inh 7.08µM*.
`Cc1cccc(/C=N/NC(=O)c2cc(Br)ccc2O)n1` gave CtBP-E1A blk -18.1, Gal4-VP16 FLuc inconclusive, Six1-Eya2 inh -22.8 and RORg inh inconclusive.
For O=C(Nc1ccc(NC(=O)c2ccco2)nc1)c1ccccn1 the results were CtBP-E1A blk 0.5, Gal4-VP16 FLuc 1.78µM*, PKM2 act -37.2%, Six1-Eya2 inh -3.7 and RORg inh inconclusive.
CC(C)CNC(=S)N1CCC(C(=O)c2ccc3c(c2)OCCO3)CC1 was read as CtBP-E1A blk -8.0, Gal4-VP16 FLuc 1.1%, PKM2 act -2.0%, Six1-Eya2 inh 15.0 and RORg inh -14.5%.
`COc1cc(NC(=O)CSc2ncnc3c2cnn3Cc2ccccc2)cc(OC)c1` gave CtBP-E1A blk -9.7, Gal4-VP16 FLuc 5.7%, PKM2 act 2.1%, Six1-Eya2 inh -10.5 and RORg inh 1.0%.
Screening Cc1ccc(S(=O)(=O)N2CCN(C(=O)COC(=O)/C=C/c3ccc(F)cc3)CC2)c(C)c1 returned CtBP-E1A blk -24.9 and Six1-Eya2 inh -5.9.
`CC1(C)C2CCC(CN)C1C2` (stereo not drawn) gave CtBP-E1A blk -12.9 and Six1-Eya2 inh 3.3.
COc1ccc2c(c1)c1ccc3c(c1n2C)C(=O)C=CC3=O was read as Gal4-VP16 FLuc 12.6µM*, PKM2 act inconclusive, Six1-Eya2 inh -68.7* and RORg inh 22.4µM*.
